# CYP2C19 act = human CYP2C19 activators, primary screen, biochemical, luminescence; recombinant CYP2C19, luciferin-H EGE luminescence; active compounds read high; 0 = fully inhibited enzyme, 1 = untreated enzyme; Cytochrome P450 2C19 (Homo sapiens), P33261; activation factor at 5 µM; 96,000 tested, under 10 active;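 active means activation factor of at least 2 at 5 µM in the primary screen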;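 further: 0 = wells with 2.5 mM tranylcypromine and 1 = vehicle-only wells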
# Target sequence (P33261 whole entry, looked up): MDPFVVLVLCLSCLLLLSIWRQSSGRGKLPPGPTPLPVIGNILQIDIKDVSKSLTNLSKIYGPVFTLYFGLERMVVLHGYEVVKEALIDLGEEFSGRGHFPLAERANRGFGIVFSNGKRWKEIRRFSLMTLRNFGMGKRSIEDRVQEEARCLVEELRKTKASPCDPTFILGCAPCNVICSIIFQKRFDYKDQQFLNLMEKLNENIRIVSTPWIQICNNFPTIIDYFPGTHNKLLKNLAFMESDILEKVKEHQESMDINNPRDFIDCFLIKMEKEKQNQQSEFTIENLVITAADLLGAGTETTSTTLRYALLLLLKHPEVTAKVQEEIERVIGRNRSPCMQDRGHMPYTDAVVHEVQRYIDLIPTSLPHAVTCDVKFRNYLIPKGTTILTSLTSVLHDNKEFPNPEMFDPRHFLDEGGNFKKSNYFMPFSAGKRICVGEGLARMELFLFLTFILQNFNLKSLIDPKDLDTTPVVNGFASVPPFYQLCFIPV
# CYP2C19 inhib = blockers of cytochrome P450 2C19 activity – biochemical, luminescence, ADME assay, primary screen. AID 778, 2007. CYP2C19 Supersomes, luciferin-H EGE luminescence, 30 min. P33261. inhibition, % at 5 µM. 96,000 compounds, 21% hits;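 active means CYP2C19 inhibition above a set limit at 5 µM in the primary screen, cut at about 50% in these data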;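 further: plate controls were negative control wells for no effect and 2.5 mM tranylcypromine positive control for full effect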
# CYP2C9 act = human CYP2C9 activators, primary screen, biochemical, luminescence | Cytochrome P450 2C9 (Homo sapiens), P11712 | recombinant CYP2C9, luciferin-H conversion; active compounds read high; factor 1 = untreated enzyme, 0 = blocked | activation factor at 5 µM | 96,000 compounds, 1.4% hits;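 active means activation factor of 2 or more for CYP2C9 at a 5 µM dose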;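 further: 0 = sulfaphenazole-blocked wells and 1 = vehicle-only wells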
# PostGolgi yeast = phenotypic screen on post-Golgi transport, primary screen | post-Golgi transport phenotypic cell assay | inhibition, % at 10 µM | 98,000 compounds, 0.9% hits;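 further: yeast cells grown in 1536-well plates; yeast grown about 18 h at 30C before absorbance read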
# CYP2C9 inhib = blockers of cytochrome P450 2C9 activity – biochemical, luminescence, ADME assay, primary screen | 96,000 compounds, 20% hits | AID 777, 2007 | CYP2C9 Supersomes, luciferin-H conversion | P11712 | inhibition, % at 5 µM;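 active means blocking of liver enzyme CYP2C9 beyond about 50% at 5 µM, limit read from the data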
# PostGolgi ctrl = growth inhibition of yeast control strain, primary screen, counter-screen for post-Golgi transport modulator project. efflux-deficient yeast background strain, growth absorbance A615, 16 h. inhibition, % at 10 µM. 98,000 compounds, 5% hits
# Numbers without * were called inactive; · = not tested or not shown. In the library only some 32% were active in any assay of this set; here they are far more common. Unless noted, no stated cut-off is given here; in the data, active means inhibition above about 30%; inactive means the rest.
SMILES,CYP2C19 act,CYP2C19 inhib,CYP2C9 act,PostGolgi yeast,CYP2C9 inhib,PostGolgi ctrl
CNC(=S)N/N=C/c1c(C)nn(-c2ccccc2)c1Cl,0.9,9,0.7,1,30,7
CC(C)[C@H](NC(=O)OCc1ccccc1)C(=O)OCC(=O)NC1CCCCC1,0.2,78*,0.2,-4,81*,9
O=C(NC1CCCCC1)C1CCCN(c2nnnn2-c2ccccc2)C1 (centres undefined),0.5,55*,0.6,-1,38,7
Cc1ccc(C)c(CSc2nnc([C@@H](N)C(C)C)o2)c1,0,100*,1.7,2,-71,11
CC(=O)N1CCc2cc(S(=O)(=O)Nc3cccc(C(F)(F)F)c3)ccc21,0,95*,0.3,0,71*,8
COc1ccc(CCNC(=O)Cc2nn(C)c(=O)c3ccccc23)cc1OC,1.2,-21,1.1,-11,-9,9
CC(C)CCC1CC(CSC(=N)N)OC1=O (centres undefined),1,1,1.2,14,-17,0
O=c1cnc2ccccc2n1CC1CCCCC1,0,96*,0.7,-4,32,5
COC(=O)c1cccc(NC(=O)NC2CCCN2S(=O)(=O)c2ccc(Cl)cc2)c1 (centres undefined),0.8,24,0.5,3,54*,20
CCC(C)(C(=O)NC1CCCCC1)N(Cc1cccs1)C(=O)Cc1cccs1 (centres undefined),0.8,23,0.7,1,32,24
Cn1c(=O)n(C)c2cc(NC(=O)c3cc4ccccc4o3)ccc21,0.9,9,1.2,-6,-16,-1
COc1ccc(C(F)(F)F)cc1N/C=C\c1nnnn1-c1ccccc1,0.3,65*,0.3,-4,71*,13
CCOC(=O)c1c(C)[nH]c(C(=O)COC(=O)c2ccncc2)c1C,0.8,16,0.1,5,92*,-2
CN(CC(=O)N1CCN(c2ccccn2)CC1)S(=O)(=O)c1ccc(Br)cc1,0.4,63*,1.4,-7,-42,6
COC(=O)c1c(NC(=O)CCCC(=O)O)sc2c1CCC2,1,0,1.2,-4,-20,10
CCCCCOc1ccc(N2C(=O)CC(N(O)c3ccccc3)C2=O)cc1 (centres undefined),1.1,-11,1,-3,-1,-7
COc1ccc2[nH]c(C(=O)O)c(NS(=O)(=O)c3ccc(OC)c(OC)c3)c2c1,0.6,36,0.2,0,76*,0
Cc1ccc(NC(=O)c2ocnc2C)cc1Cl,1,4,1,-8,-2,11
C=CCNC(=O)CN(c1ccc(F)c(Cl)c1)S(C)(=O)=O,0.4,57*,0.9,5,7,5
COc1ccc(C)cc1NS(=O)(=O)c1cc(C)ccc1C,0.6,41,0.8,-2,22,23
N#CC1C(=O)NC(N2CCN(c3ccccc3)CC2)=NC12CCCCC2 (centres undefined),0.9,11,0.8,5,21,1
O=C(CSc1nnc(-c2ccco2)o1)NC1CC2CCC1C2 (centres undefined),0.4,56*,0.8,-5,18,8
COc1ccc2nc(NC(=O)C(NS(=O)(=O)c3cccc4nsnc34)C(C)C)sc2c1 (centres undefined),0.6,41,0.3,5,74*,-2
CC(=O)N1CCc2cc(S(=O)(=O)NCCC(=O)NC3CCCc4ccccc43)ccc21 (centres undefined),0.9,9,0.8,-1,17,2
Cc1csc(NC(=O)CSc2nnc(Cn3c(=O)sc4ccccc43)n2-c2ccccc2)n1,1.1,-12,0.4,10,61*,-3
SMILES,CYP2C19 act,CYP2C19 inhib,CYP2C9 act,PostGolgi yeast,CYP2C9 inhib,PostGolgi ctrl
COc1ccc(C)cc1-n1nnnc1SCn1nnc2ccccc2c1=O,0.8,20,1.1,-1,-9,24
CCOc1cc(CNCCO)cc(Br)c1OCc1cccs1,0.6,45,1,-11,4,-1
COc1cccc(C(=O)N/N=C(/c2ccccc2)c2ccccn2)c1,0.8,16,0.6,6,42,22
COC(=O)c1ccc(-n2nnnc2SCC(=O)N2CCCCC2)cc1,0.7,26,0.4,-5,55*,6
CCN(CC)C(=O)C(=O)N/N=C/c1ccc(Br)cc1,0.7,35,0.8,2,18,9
O=C1CCCC2=C1C(c1ccccc1O)C1=C(CCCC1=O)O2,0.9,8,0.9,0,12,-1
Cn1cccc1Cc1nnc(SCC(=O)Nc2ccc3c(c2)OCCO3)n1-c1ccc(F)cc1,0.8,18,0.7,3,30,13
CCc1cccc(C)c1NC(=O)CSc1nc2ccc(N3C(=O)c4ccccc4C3=O)cc2s1,0.7,35,0.5,0,51*,0
CCC(=O)N1CCN(c2ccc(Cl)cc2NC(=O)c2ccc3c(c2)OCCO3)CC1,0.7,26,0.3,-2,71*,47*
Cn1c(=O)c(C(=O)c2ccccc2)nc2ccccc21,0.6,43,1.4,-3,-41,-8
COC(=O)c1sc2ccccc2c1-n1cccc1C(=O)C(=O)Nc1ccc(Cl)cc1,0.8,23,0,27,99*,0
COC(=O)c1c(C)oc2ccc(NS(=O)(=O)c3cccs3)cc12,0,97*,0.1,9,92*,25
COc1cccc(C2CC(c3ccccc3Cl)n3ncnc3N2)c1 (centres undefined),0,97*,0.5,-2,52*,-6
COC(=O)C(NC(=O)c1ccc(F)cc1)(Nc1nc(C)cs1)C(F)(F)F (centres undefined),0.6,37,1,-6,-4,12
N#Cc1cccc(-n2nnnc2-c2ccccn2)c1,0.9,9,0.9,18,8,3
CC(C)c1ccc(C2CC(=O)c3cnc(N4CCc5ccccc5C4)nc3C2)cc1 (centres undefined),0.7,34,0.9,-5,13,11
COc1ccc(CN(CCN2CCOCC2)C(=O)c2c(F)cccc2F)cc1OC,0.5,52*,0.6,-3,37,3
CC1CC(C)CN(c2ncc3c(n2)CC(c2ccccc2)CC3=O)C1 (centres undefined),0.3,74*,0.1,5,90*,50*
CCC(c1nnnn1C(C)(C)C)N(CCOC)Cc1cc2cccc(C)c2n2nnnc12 (centres undefined),1,-2,1,-8,2,0
